# Screening data as filed in PubChem.
# Kir21 block: inhibitors of mouse Kir2.1 inward-rectifier potassium channel; AID 1672, 2009; 310,000 tested, 0.85% active; Inward rectifier potassium channel 2 (Mus musculus), P35561; B-score at 10 µM; HEK293-Kir2.1, FluxOR thallium flux fluorescence; hits give low values;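 active = fluorescence ratio B-score at or below minus 3 SD of library scores, with starting-brightness B-score within 2 SD, cut at about -4.2 in these data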;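 note: channel flux triggered by added potassium and thallium sulfate stimulus; B-score of peak minus minimum fluorescence over baseline after thallium stimulus; more negative B-score means stronger Kir2.1 block with less thallium influx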
# Target sequence (P35561 whole entry, looked up): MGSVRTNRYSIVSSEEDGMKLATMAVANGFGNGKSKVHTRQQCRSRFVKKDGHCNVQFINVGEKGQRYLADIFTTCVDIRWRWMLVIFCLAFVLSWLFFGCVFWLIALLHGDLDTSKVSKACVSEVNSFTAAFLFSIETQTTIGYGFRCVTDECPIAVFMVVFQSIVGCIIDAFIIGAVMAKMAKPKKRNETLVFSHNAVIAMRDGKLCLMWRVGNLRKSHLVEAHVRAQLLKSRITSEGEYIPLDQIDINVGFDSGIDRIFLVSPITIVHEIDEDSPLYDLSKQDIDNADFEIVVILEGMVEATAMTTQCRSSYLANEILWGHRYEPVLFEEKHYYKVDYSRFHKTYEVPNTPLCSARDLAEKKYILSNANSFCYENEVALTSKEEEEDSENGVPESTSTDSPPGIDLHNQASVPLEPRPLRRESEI
# TMEM16A inh: TMEM16A chloride channel inhibitors, primary screen, cell-based, HTS; Anoctamin-1 (Mus musculus), Q8BHY3; HEK293 TMEM16A/YFP iodide influx fluorescence, ionomycin; normalized B-score (activity score, 25-100; higher = stronger inhibition) at 10 µM; 310,000 tested, 1.2% active; AID 588511, 2011;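 active = ratio plate-corrected score three or more library SD toward inhibition, starting fluorescence score within five deviations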;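 note: score derived from kinetic fluorescence span divided by baseline fluorescence per well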
# KCNK9 block: KCNK9 potassium channel inhibitors, primary screen, HEK293 cells, thallium flux. B-score at 10 µM. 310,000 tested, 1.2% active. FluxOR thallium flux fluorescence; hits give low values. Potassium channel subfamily K member 9 (Homo sapiens), Q9NPC2;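 active = ratio B-score over 3 SD below the library mean, with starting fluorescence within 5 SD of its mean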;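 note: negative B-score means less thallium flux so channel inhibition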
# ANO1 activ: TMEM16A chloride channel activators or potentiators, primary screen, cell-based, HTS. B-score at 10 µM. HEK293 TMEM16A/YFP-H148Q/I152L, iodide quench fluorescence; hits give low values. Anoctamin-1 (Mus musculus), Q8BHY3. 340,000 tested, 0.3% active. AID 623877, 2012;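 active = fluorescence-ratio B-score plate-corrected deviation score at least 3 library SD below zero, with starting fluorescence score within 5 deviations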;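 note: channel opened by trigger with iodide after compound preincubation; score built on the fluorescence ratio of max minus min over baseline; more negative score means more quench and so TMEM16A activation or potentiation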
# KCNK3 block: human KCNK3 channel inhibitors, primary screen, CHO cells, FluxOR thallium flux, B-score; Potassium channel subfamily K member 3 (Homo sapiens), O14649; FluxOR fluorescence; hits give low values; B-score at 10 µM; 340,000 tested, 0.84% active; AID 602410, 2012;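 active = B-score under library mean minus 4 SD, starting fluorescence ratio at most library mean plus 5 SD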;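 note: more negative B-score means stronger inhibition of thallium flux through KCNK3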
# Numbers without * were called inactive; i = inactive; nt = not tested or not shown. Compounds with a hit are over-represented: about 3.5% of the library has one in this group of screens.
SMILES,Kir21 block,TMEM16A inh,KCNK9 block,ANO1 activ,KCNK3 block
FC(F)(F)c1cccc(N2CCN(C(=S)NCC3CCCO3)CC2)c1 (configuration not stated),0.23,25*,i,i,i
OC1(c2ccc(Br)cc2)CN(c2ccccc2)C2=[N+]1CCS2 (configuration not stated),2.1,i,i,i,i
O=C(c1nnsc1S(=O)c1ccc(Cl)cc1)N1CCOCC1 (configuration not stated),-7*,nt,i,i,i
Cc1cccc(CN2CCCC(C(=O)Nc3ccccc3Oc3cccnc3)C2)c1 (configuration not stated),-5.5*,i,i,i,i
CCN(CCn1cccn1)C(=O)c1cc(COc2cc(C)ccc2C)on1,-2.2,i,i,i,i
CCSC1(SCC)N=C(N)C2(C#N)C(c3ccc(F)cc3)C12C#N (configuration not stated),-4.7*,i,i,i,i
C(=C\c1ccccc1)/CSc1nnc(-c2ccccn2)n1Cc1ccco1,-7.9*,i,i,i,i
Cc1cc([N+](=O)[O-])nn1CC(=O)NCc1nc2ccccc2[nH]1,0.63,i,i,i,i
Cc1ccc(C(C)C)c(OCC(=O)Nc2ccc(N3CCOCC3)cc2N2CCOCC2)c1,nt,nt,nt,i,i
CC(=NNC(=S)N1CCN(c2ccccn2)CC1)c1nccs1,nt,nt,nt,i,i
CC(C)(C)OC(=O)C[C@@H]1C/C=C\C[C@@H](CC(=O)N(CCO)Cc2ccccc2)C(=O)NCCOC1=O,nt,nt,nt,-4.8*,i
Cc1c(NC(=O)c2n[nH]c(=O)c3ccccc23)c(=O)n(-c2ccccc2)n1C,1.2,i,i,i,i
COc1c2c(cc3ccc(=O)oc13)CCO2,2.3,i,i,i,i
CCCCOC(=O)C[N+](C)(C)CCOC1CC2CCC1(C)C2(C)C (configuration not stated),-0.97,i,i,i,i
COC(=O)Cc1c[nH]c2cccc(OCC(O)CN(Cc3ccc([N+](=O)[O-])cc3)C(C)(C)C)c12 (configuration not stated),-1.4,i,-7.8*,i,i
Cc1ccc(/C=C/S(=O)(=O)NCCC(=O)NCc2ccc(F)cc2)cc1,nt,nt,nt,-42*,i
COc1cccc(C2C=C(Nc3ccccc3)C(=O)N2c2ccccc2)c1 (configuration not stated),-0.02,i,i,i,i
COc1cccc(OCCCCSc2ncccn2)c1,-0.06,i,i,i,i
Cc1ccc(NC(=S)N(Cc2ccccc2)C(C)C)cc1,1.1,i,i,i,i
COc1cccc(N2CCN(c3ncnc4c3[nH]c3ccc(F)cc34)CC2C)c1 (configuration not stated),-0.76,100*,i,i,-13*
CCOc1cc(C(c2c(C)[nH][nH]c2=O)c2c(C)[nH][nH]c2=O)ccc1OCc1ccc([N+](=O)[O-])cc1,-5.7*,i,i,i,i
Cc1ccc(S(=O)(=O)N2CCc3cc4c(cc3C2C)OCCCO4)cc1 (configuration not stated),-2.9,i,i,i,i
COc1ccc(CN2CCN(CC(O)Cn3c4ccccc4c4ccccc43)CC2)cc1 (configuration not stated),-4.4*,i,i,i,i
COc1ccc(-n2c(C)ccc2-c2ccccc2)cn1,-1.3,i,i,-4.8*,i
C=CCc1ccc(OCCOCCOc2cccc3cccnc23)c(OC)c1,-4.9*,i,i,i,i
SMILES,Kir21 block,TMEM16A inh,KCNK9 block,ANO1 activ,KCNK3 block
CN(C)CCCNS(=O)(=O)c1ccc(N2CCC(c3ccc(Cl)cc3)=N2)cc1,-3.4,i,-11*,nt,nt
COc1ccc(Nc2c3c(nc4ccccc24)CCC3)cc1,-12*,i,i,i,i
COc1ccccc1C(CC(=O)Nc1ccc(Cl)cc1)c1ccc(OC(C)C)cc1 (configuration not stated),-1.2,i,i,i,i
Cn1c(=O)[nH]c(=O)c2c1nc(NCCc1ccccc1)n2CC(O)COc1ccccc1 (configuration not stated),-0.84,i,i,-51*,i
O=C(c1sc2ccccc2c1Cl)N(Cc1ccccc1Cl)C1CCS(=O)(=O)C1 (configuration not stated),0.93,i,-6.8*,i,i
Cc1ccc(NC(=O)/C(=C/c2cccc([N+](=O)[O-])c2)NC(=O)C2CCCCC2)c(C)c1,2.7,i,i,i,i
Cc1cc(-n2c(C)cc(C(=O)CSc3nc4ccccc4c(=O)n3Cc3ccco3)c2C)no1,2.2,i,i,-9.1*,i
Cc1oc2c(cc(NS(=O)(=O)c3ccc4c5c(cccc35)C(=O)N4)c3ccccc32)c1C(=O)OC(C)C,0.4,i,-7.6*,i,i
COc1ccc(NC(=O)Cn2nnc(C(=O)NCc3ccc4c(c3)OCO4)c2N)c(OC)c1,2.2,i,i,i,i
CC(=O)COC(=O)CCc1nc2ccccc2[nH]c1=O,0.19,i,i,i,i
O=C(O)c1ccc2c(c1)C(=O)N(c1cc([N+](=O)[O-])ccn1)C2=O,0.09,i,i,nt,i
O=C(Nc1ccc(C(=O)Oc2ccccc2)c(O)c1)c1ccccc1,0.7,i,-7.2*,i,i
CCCc1nc2cc(Cl)c([N+](=O)[O-])cc2o1,-1.4,100*,i,i,i
Cc1cccc(-c2nnc(SCc3ccc(C#N)cc3)n2Cc2ccco2)c1,-5.3*,i,i,i,i
Cc1cc(-c2ccc(Cl)cc2Cl)c(C#N)c(=O)[nH]1,-2,i,i,i,i
COc1cccc(CN(C)CC2CCCN(CCc3ccccc3C)C2)c1 (configuration not stated),-6.5*,i,i,i,i
O=C(Nc1cccc(F)c1)c1cccc2c1C(=O)N(C1CCCCC1)C2,-0.76,i,-11*,i,i
Cc1ccc(C(=O)OCC(=O)NCc2cccs2)cc1S(=O)(=O)N1CCOCC1,1.5,i,i,i,i
N#Cc1ccccc1Sc1ccccc1C(=O)OCC(N)=O,1,i,i,i,i
CC1=C(C)Cc2c(OC(=O)c3ccccc3)ccc(OC(=O)c3ccccc3)c2C1,0.49,i,i,nt,nt
CCC(Sc1ncccc1C(=O)Oc1cccc([N+](=O)[O-])c1)C(=O)Nc1ccccc1OC (configuration not stated),-0.98,i,-7.9*,i,i
O=C(NC1CC1)c1cccc(Nc2ccc(-c3ccc4c(c3)OCCO4)nn2)c1,1.4,i,i,i,i
O=C(O)CSc1cccc2cccnc12,1,i,i,i,i
Cc1cc(C)c(C)c(S(=O)(=O)NCc2ccco2)c1C,-7.7*,i,i,nt,nt
